About 79,000 compounds went through this panel and 15% of them were active in at least one assay; those are over-represented in the sample as a whole. Rule as the data show it: active = growth inhibition above about 70%; inactive = the rest.
Key:
[1] = NCI Yeast Anticancer Drug Screen. Data for the rad50 strain (AID 155);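 also: 0% = growth of vehicle-only cultures of the same strain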; conditions: S. cerevisiae rad50 strain growth inhibition; at 50.0 µM; active compounds read high
How it was run: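 DNA repair mutant yeast, compound exposure, growth read-out; inhibition is taken relative to vehicle.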

[2] = NCI Yeast Anticancer Drug Screen. Data for the mec2-1 strain (AID 157); conditions: S. cerevisiae mec2-1 strain, at 50.0 µM, active compounds read high
How it was run: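 Compounds were applied to mec2-1 yeast cells. Their growth was then compared with that of vehicle-treated cultures to give growth inhibition.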

[3] = NCI Yeast Anticancer Drug Screen. Data for the sgs1 mgt1 strain (AID 161);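 also: 0% = growth of cultures given vehicle only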; conditions: S. cerevisiae sgs1 mgt1 strain, at 50.0 µM, active compounds read high
How it was run: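 Percent growth inhibition was derived by comparing compound-exposed mutant yeast with vehicle-exposed cultures. The strain carries alterations in DNA damage repair.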

[4] = NCI Yeast Anticancer Drug Screen. Data for the cln2 rad14 strain (AID 165);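 also: 0% = growth equal to vehicle treated cultures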; conditions: S. cerevisiae cln2 rad14 strain, at 50.0 µM, active compounds read high
How it was run: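 Strain: cln2 rad14 yeast, altered in cell cycle control and DNA damage repair. Read-out: growth inhibition vs vehicle.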

[5] = NCI Yeast Anticancer Drug Screen. Data for the bub3 strain (AID 167); conditions: S. cerevisiae bub3 mutant strain, at 50.0 µM, active compounds read high
How it was run: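 In this screen, a yeast mutant lacking normal mitotic checkpoint function is challenged with compound. Relative growth versus vehicle gives the inhibition value.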

[6] = NCI Yeast Anticancer Drug Screen. Data for the mlh1 rad18 strain (AID 175); conditions: S. cerevisiae mlh1 rad18 strain growth inhibition; at 50.0 µM; active compounds read high
How it was run: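 A repair-deficient yeast strain is exposed to test compound, and growth is scored relative to vehicle-treated controls.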

Measured: growth inhibition

COC(=O)C([O][Ge]([CH3])([CH3])[CH3])c1ccccc1 (stereo unspecified)
inactive: [1] 8.75% | [2] -15.1% | [3] -1.5% | [4] 21.2% | [5] -12.9% | [6] -12.7%

CCCCCCN(C(=O)Oc1ccccc1)C(C#N)c1ccccc1 (stereo unspecified)
inactive: [1] 0.1% | [2] 5.55% | [3] -16.8% | [4] -14.7% | [5] 1.75% | [6] -20.2%

CN(C)C(=O)C1Cc2ccccc2CC1C(=O)N(C)C (stereo unspecified)
inactive: [1] -0.4% | [2] -0.55% | [3] 0.85% | [4] -21.5% | [5] -3.6% | [6] -9.75%

C1CCC2(CC1)OCCO2
inactive: [1] -0.75% | [2] -37.9% | [3] -20.8% | [4] 1.3% | [5] -7.85% | [6] 0.6%

CCOc1ccccc1C(=O)Nc1cc(Cl)ccc1Cl
inactive: [1] 6.8% | [2] -18.1% | [3] -7.45% | [4] -4.8% | [5] -15.1% | [6] 2.85%

CC(=O)CC(=O)NN(C)C
inactive: [1] -4.8% | [2] -32.4% | [3] -28.9% | [4] 8.5% | [5] -36.4% | [6] 9.85%

COc1cc(C(=O)C(C=O)c2ccccc2)c([N+](=O)[O-])cc1OC (stereo unspecified)
inactive: [1] 14.8% | [2] 21.4% | [3] 21.5% | [4] 25.8% | [5] 43% | [6] 23.1%

CN(C)CCCN=c1c2ccccc2n(C)c2[nH]c(=O)n(C)c(=O)c12
inactive: [1] -32.1% | [2] -0.75% | [3] -16.2% | [4] -9.2% | [5] 0.05% | [6] -6.85%

CC(=O)Nc1cc(Br)cc2c1-c1ccc(Br)cc1C2
inactive: [1] 36.7% | [2] 14.7% | [3] 16.2% | [4] 8.2% | [5] 5.3% | [6] 23.4%

COc1ccc(C(O)C(c2ccc(OCc3ccccc3)cc2)c2ccc(OCc3ccccc3)cc2)cc1 (stereo unspecified)
inactive: [1] 1.05% | [2] -27.9% | [3] -5.15% | [4] -4.25% | [5] -29.2% | [6] -22.4%

O=C(COC(=O)c1ccccc1Br)c1ccc(-c2ccccc2)cc1
inactive: [1] 33.6% | [2] 20.8% | [3] 31.6% | [4] 31.4% | [5] 0.7% | [6] 23.2%

CCC(C)(NC(N)=O)c1ccccc1 (stereo unspecified)
inactive: [1] -6.9% | [2] 10.4% | [3] -12.1% | [4] -7.5% | [5] -12.9% | [6] -7.35%

O=C(Nc1cccc(O)c1)C(O)C(O)C(O)C(O)CO (stereo unspecified)
inactive: [1] -10.8% | [2] 14.4% | [3] 18.2% | [4] 10.6% | [5] 9.05% | [6] 10.9%

C/C(CC(O)(C(F)(F)Cl)C(F)(F)Cl)=N\Nc1ccccc1
inactive: [1] 28% | [2] 15.1% | [3] 6.55% | [4] 28.1% | [5] -0.9% | [6] 17.5%

O=C1C(O)=C(c2ccccc2)C(=O)N1c1ccccc1
inactive: [1] -25.2% | [2] -9.05% | [3] -11.7% | [4] -62.5% | [5] 6.65% | [6] 9.5%

CCOc1ccc(C2=NNC(=O)CC2)cc1
inactive: [1] 26% | [2] -8.55% | [3] -9.15% | [4] 14.3% | [5] 13.9% | [6] 17.6%

COc1ccc(C2C/C(=N/O)c3ccccc3O2)cc1 (stereo unspecified)
inactive: [1] 16.6% | [2] -7.85% | [3] 5.85% | [4] -93.6% | [5] -7.75% | [6] 10.1%

O=c1[nH]c(=O)c2nnoc2[nH]1
inactive: [1] 12.4% | [2] 7.65% | [3] 4.55% | [4] -20.2% | [5] 7.4% | [6] -16.5%

NNC(=O)C(=O)O
inactive: [1] 14.4% | [2] -2.95% | [3] 20.2% | [4] -15% | [5] 15.3% | [6] 14.8%

CCCCCc1c(-c2n[nH]c(C)c2CCCCC)n[nH]c1C
inactive: [1] 5.55% | [2] -6.05% | [3] -9.1% | [4] -7.85% | [5] -31.6% | [6] 1.8%

N=C1C(=O)C(=N)c2ccccc2-c2ccccc21
inactive: [1] -31% | [2] -48.8% | [3] -14.7% | [4] -0.05% | [5] -36.6% | [6] -23.9%

O=[N+]([O-])c1ccc(OS(=O)(=O)Cc2ccccc2)cc1
inactive: [1] 3.8% | [2] -9.35% | [3] 8.95% | [4] -36.6% | [5] 3.95% | [6] -9.25%

Cc1cc(/C=C2\SC(=S)NC2=O)cc(C)c1O
inactive: [1] 1.65% | [2] 0.8% | [3] 24.6% | [4] 13.1% | [5] 22.8% | [6] 13.7%

CCOC(=O)C(CCC(=O)OC)C(=O)OCC
inactive: [1] -2.45% | [2] -1.75% | [3] -32.5% | [4] -28.2% | [5] -5.25% | [6] 1.6%

FC(F)C(F)(F)N1c2ccccc2Sc2ccccc21
inactive: [1] 27.6% | [2] -6.2% | [3] 19.9% | [4] 6.9% | [5] 27.1% | [6] 60.1%

CCc1cccc(C(C)C)c1NC(=O)C(=O)C(CC(=O)Nc1ccc(Cl)c(Cl)c1)C(=O)OC (stereo unspecified)
inactive: [1] -1.85% | [2] 3.6% | [3] -2.65% | [4] 15.8% | [5] 14.8% | [6] 7.7%

CC(=O)O[C@@H]1CC[C@@]2(C)C(=O)C34C[C@@]5(C)C([C@@H](C)CCCC(C)C)CCC5(C)[C@](O)(O3)C(=O)[C@H]4C2C1(C)C (stereo partly specified)
inactive: [1] 18.4% | [2] 24.6% | [3] 11.5% | [4] 1.8% | [5] -0.05% | [6] 27.1%

COc1cc(NCCCCCCN(C)C)c2ncccc2c1
inactive: [1] -17.4% | [2] -21.2% | [3] -3.1% | [4] -19.4% | [5] 5.8% | [6] -14.8%

Cc1ccc(N=NN(C)C)cc1NC(=O)NCC(=O)OC(C)(C)C
inactive: [1] 4.7% | [2] 8.7% | [3] 4.95% | [4] -31.6% | [5] 7.25% | [6] 7.8%

Oc1ccc(O)c(-n2cccn2)c1-n1cccn1
inactive: [1] -0.85% | [2] -4.55% | [3] -1.6% | [4] 6.3% | [5] 0% | [6] -2.75%

O=c1[nH]c(Nc2ccc(F)c(Cl)c2)nc2nc[nH]c12
inactive: [1] 4.4% | [2] 6.85% | [3] 4.6% | [4] -4.75% | [5] 2.55% | [6] -23.7%

ClC/C(=N\N1CCCCCC1)c1ccccc1
inactive: [1] -7.8% | [2] -4.05% | [3] -4.75% | [4] -10.2% | [5] -1.6% | [6] 2.2%

C/C(=N\NC(=O)c1ccncc1)c1ccccc1Cl
inactive: [1] -23.3% | [2] -23.9% | [3] -16.1% | [4] -13.3% | [5] -75.8% | [6] -17.4%

N#Cc1cc2c(n(C3OC(CO)C(O)C(O)C3O)c1=S)CCCCC2 (stereo unspecified)
inactive: [1] -3.95% | [2] -16% | [3] -3.75% | [4] -0.75% | [5] 5.65% | [6] 24.1%

CN(C(=O)Cl)c1ccccc1
inactive: [1] 9.1% | [2] -9.35% | [3] 7.8% | [4] 8.6% | [5] 16.8% | [6] 16.8%

O=C(N=Nc1c(O)[nH]c2ccc(Br)cc12)c1ccncc1
inactive: [1] -1.75% | [2] 2.8% | [3] 9.6% | [4] 3.2% | [5] 8.25% | [6] -10.1%

NC(=O)N/N=C1/C=C2CCCCC2CC1 (stereo unspecified)
inactive: [1] 6.8% | [2] 0.35% | [3] -1% | [4] 10.8% | [5] -16.4% | [6] 10.2%

O=C1C=Cc2ccccc2/C1=C/c1nc(-c2ccc(Cl)cc2)oc1O
inactive: [1] -3.2% | [2] 7.05% | [3] -8.75% | [4] -1.2% | [5] 6.9% | [6] -13.3%

CCOC(=O)CCC(NC(=O)c1ccc(Nc2nc3cc(C(F)(F)F)ccc3nc2C(=O)OCC)cc1)C(=O)OCC (stereo unspecified)
inactive: [1] -20.1% | [2] 0.55% | [3] -14.3% | [4] -1.85% | [5] -10% | [6] 4.9%

Brc1ccc(/C(=N/Nc2ccccc2)Oc2ccccc2)cc1
inactive: [1] 17.6% | [2] 1.8% | [3] 16.1% | [4] 25.3% | [5] 14.8% | [6] 19.6%

C=CCN(CC=C)P(=O)(N(CC=C)CC=C)N(CC=C)CC=C
inactive: [1] 22.3% | [2] 8.9% | [3] 16.4% | [4] 0.15% | [5] 17.6% | [6] 21.4%

Reference: PubChem BioAssay (NCI)
